Data reported in ChEMBL document CHEMBL3433997, “St. Jude Leishmania screening dataset” (2016).

Legend:
Format in all cases: functional
[1] = biological target: Solute carrier family 2, facilitated glucose transporter member 1 (Homo sapiens) (UniProt P11166); experiment: ST_JUDE_LEISH: Cytotoxicity at 2uM final concentration against transgenic Leishmania Mexicana promastigotes LmGLUT1 that are glucose transport deficient and complemented with the human glucose transporter GLUT1. Activity is measured by DNA content using SYBR green in vitro
[2] = biological target: Hexose transporter 1 (Plasmodium falciparum) (UniProt O97467); experiment: ST_JUDE_LEISH: Cytotoxicity at 2uM final concentration against transgenic Leishmania Mexicana promastigotes LmPfHT that are glucose transport deficient and complemented with the Plasmodium falciparum hexose transporter. Activity is measured by DNA content using SYBR green in vitro
[3] = biological target: Glucose transporter (Leishmania mexicana) (UniProt O61059); experiment: ST_JUDE_LEISH: Cytotoxicity at 2uM final concentration against transgenic Leishmania Mexicana promastigotes LmGT2 that are glucose transport deficient and complemented with the L. Mexicana glucose transporter 2. Activity is measured by DNA content using SYBR green in vitro

Solute carrier family 2, facilitated glucose transporter member 1 (Homo sapiens), sequence (P11166 whole entry): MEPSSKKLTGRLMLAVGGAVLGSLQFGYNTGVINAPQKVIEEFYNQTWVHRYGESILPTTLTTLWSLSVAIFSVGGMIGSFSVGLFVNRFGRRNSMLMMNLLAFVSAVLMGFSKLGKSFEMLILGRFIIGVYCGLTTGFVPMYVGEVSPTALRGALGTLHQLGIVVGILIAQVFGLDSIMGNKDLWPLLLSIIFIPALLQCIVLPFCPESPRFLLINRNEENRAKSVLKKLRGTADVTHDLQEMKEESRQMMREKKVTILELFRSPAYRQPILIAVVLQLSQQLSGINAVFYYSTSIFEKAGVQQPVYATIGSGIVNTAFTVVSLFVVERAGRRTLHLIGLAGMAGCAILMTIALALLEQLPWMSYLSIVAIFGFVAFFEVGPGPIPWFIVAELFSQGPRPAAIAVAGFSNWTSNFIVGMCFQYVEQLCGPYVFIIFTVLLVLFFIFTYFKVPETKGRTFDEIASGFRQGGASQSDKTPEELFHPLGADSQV

Row | SMILES | inhibition [1] [%] | inhibition [2] [%] | inhibition [3] [%]
1 | Cc1ccc(NC(=O)N2CCC(n3c(-c4ccccc4)nc4cccnc43)CC2)cc1F | 6.53 | 7.11 | 5.43
2 | CCNc1cc(C(=O)N[C@@H](Cc2ccccc2)[C@H](O)CN[C@H]2CCc3ccccc32)cc(N2CCCC2=O)c1 | 1.96 | 1.74 | 2
3 | CC(=O)N1N=C(c2ccc(Cl)cc2)Sc2c1nc(-c1ccccc1)n2C(C)=O | 2.66 | 1.84 | 2.48
4 | c1ccc(-n2ncc(CNCc3ccc(-c4ccc(-c5nc6ccccc6[nH]5)s4)cc3)n2)cc1 | 2.35 | 2.45 | 0.43
5 | COc1cc(CNCCCCCCNCc2cc(OC)c(OC)c3ccccc23)c2ccccc2c1OC | 4.44 | 4.27 | 3.2
6 | O=C(/C=C/c1ccc(Cl)c(Cl)c1)NCCCCCN1CCN(C(=O)Nc2cccc(F)c2)CC1 | 3.99 | 2.95 | 2.33
7 | CCC(C)NC(=O)Nc1ccc(-c2cccc(-c3nc4ccccc4[nH]3)c2)cc1 (stereo not given) | -0.78 | 4.24 | 5.49
8 | NS(=O)(=O)c1cccc(-c2ccc3nccc(-c4cccc(S(N)(=O)=O)c4)c3c2)c1 | 2.86 | 0.59 | -1.04
9 | COc1c(C2CCN(CCCCNC(=O)c3ccc(-c4ccc(C#N)cc4)cc3)CC2)ccc2c1C(C)(C)CCC2(C)C | 1.57 | 2.62 | -0.67
10 | CC(C)(C)c1ccc2nccc(Nc3cccc(O)c3)c2c1 | 2.99 | 2.35 | 2.33
11 | CC(C)(C)c1ccc(NC(=O)c2cccc(CN3CCCN(Cc4ccc(F)cc4)CC3)c2)cc1 | 3 | 2.6 | 1.15
12 | Oc1cc(Nc2ccnc3ccc(I)cc23)c(F)cc1Cl | 0.49 | 1.05 | -1.45
13 | N=C(N)c1ccc(Nc2nccc(Nc3nc(-c4ccccc4)cs3)n2)cc1 | 0.38 | 0.47 | -0.9
14 | Cc1ccc(CN2CCN(c3cc4c(cc3Cl)CCN4C(=O)Cc3ccc(NC(=O)c4ccc(C(F)(F)F)cc4)cc3)CC2)cc1 | 6.58 | 5.46 | 1.59
15 | CCOC(=O)c1c(CN2CCCC2)n(-c2ccccc2)c2cc(Br)c(O)cc12 | 17 | 14 | 16.7
16 | Cc1nn(-c2ccccc2)nc1C(=O)NC1CCN(CCNC(=O)c2ccc(Cl)c(Cl)c2)CC1 | 0.92 | 2.53 | 1.85
17 | Oc1ccccc1CNCC12CC3CC(CC(C3)C1)C2 | 3.18 | 2.08 | 2.13
18 | CCCCCCCC/C=C\CCCCCCCC(=O)NCc1ccc(O)c(OC)c1 | 8.15 | 7.4 | 5.67
19 | N=c1c(C(=O)NCc2ccccc2)cc2c(=O)n3ccccc3nc2n1CCc1ccccc1 | 3.5 | 4.07 | 2.34
20 | CCCc1cc(N2CCC(N(CC)CC)C2)nc(Nc2ccc(OC)cc2)n1 (stereo not given) | 3.16 | 3.72 | 1.91
21 | CNC(=O)Cc1ccc(C(=O)Nc2cccc(-c3ccc(-c4nc5cccc(C)c5[nH]4)s3)c2)cc1 | 3.65 | 2.74 | 1.79
22 | O=C(Nc1cccc(CN2CCN(C(=O)c3ccccc3)CC2)c1)c1ccco1 | 3.67 | 3.78 | 7.1
23 | Cc1noc(C)c1-c1ccc2c(Nc3ccc([N+](=O)[O-])cc3)c(C(N)=O)cnc2c1 | -0.67 | -0.09 | -0.76
24 | O=C(Nc1cc(Cl)c(Cl)cc1NC(=O)c1cccc(-c2ccccc2)c1O)c1cccc(-c2ccccc2)c1O | 5.1 | 0.97 | 2.6
25 | O=C(C=Cc1ccc(C(=O)Nc2ccc(C3=NCCN3)cc2)cc1)Nc1ccc(C2=NCCN2)cc1 | 5.16 | 5.38 | 5.13

Row | SMILES | inhibition [1] [%] | inhibition [2] [%] | inhibition [3] [%]
26 | Nc1nc(O)c2cc(CN(C=O)c3ccc(C(=O)N[C@@H](CCC(=O)O)C(=O)O)cc3)ccc2n1 | 6.36 | 4.17 | 2.98
27 | COc1cccc(-c2ccc3c(-c4cccc(S(C)(=O)=O)c4)cnc(N)c3c2)c1 | 8.21 | 5.42 | 2.21
28 | N#Cc1ccc(CN2CCC(Oc3ccc(NC(=O)c4cccs4)cc3)C2)cc1 (stereo not given) | 2.68 | -0.99 | 0.05
29 | Nc1ccnc2ccc(NC(=O)CCCCCc3ccccc3)cc12 | 1.43 | 0.96 | 1.99
30 | Clc1ccc(CNc2ccnc(NCCc3coc4ccccc34)n2)c(Cl)c1 | 5.99 | 6.11 | 0.66
31 | O=C(Nc1cccc(-c2cccc(-c3nc4ccccc4[nH]3)c2)c1)Nc1ccc2c(c1)OCO2 | 4.3 | 4.48 | 1.05
32 | O=C(O)c1ccc(NC(=O)C2CC(=O)N(Cc3ccc(Cl)cc3)C(=Nc3ccc(Cl)cc3)S2)cc1 (stereo not given) | 2.23 | 2.86 | 1.01
33 | O=C(Cn1cc(C(F)(F)F)cc(Cl)c1=O)N1CCN(S(=O)(=O)c2ccc(Cl)cc2)CC1 | 2.2 | 1.76 | -0.25
34 | O=C(/C=C/c1ccc([N+](=O)[O-])cc1)N1CCC(NS(=O)(=O)c2cccc(C(F)(F)F)c2)CC1 | 3.4 | 3 | 0.97
35 | OCCN1CCN(C2Cc3ccc(F)cc3Sc3ccc(Cl)cc32)CC1 (stereo not given) | 0.59 | -3.09 | 0.59
36 | CCOc1ccc(C(=O)Nc2ccc(-c3nc4ccccc4[nH]3)cc2)cc1[N+](=O)[O-] | 1.79 | 2.52 | 1.46
37 | COc1cccc(OC)c1OCCCOc1c(C)nc(N)nc1N | 0.61 | 1.79 | 0.4
38 | CCC(=O)N[C@@H]1CN[C@@H](C#Cc2cc3c(Nc4ccc(OCc5cccc(F)c5)c(Cl)c4)ncnc3s2)C1 | 2.02 | 0.3 | 1.72
39 | COc1ccc(C2CCC(NCCCCNC(=O)c3ccc(NC(=O)c4ccc(Cl)cc4)cc3)CC2)cc1 (stereo not given) | 1.37 | 4.07 | 4.39
40 | CCCCCCCCc1c(C)[nH]c(C)c(Cl)c1=O | 0.5 | 0.28 | -0.99
41 | COc1cc(NC(=O)c2cccs2)c(C(=O)NCc2ccc(C)cc2)cc1OC | 5.62 | 4.22 | 7.02
42 | O=C1c2cc(I)ccc2SC1c1ccccc1 (stereo not given) | 1.22 | 0.48 | 0.13
43 | COc1ccc(-c2ccc(NC(=O)c3ccc(C#N)cc3)cc2)cc1CN(C)CCN(C)C | 6.36 | 4.84 | 1.19
44 | COc1ccccc1N1CCN(CCCCNC(=O)c2ccc(NC(=O)c3ccc4ccccc4c3)cc2)CC1 | 0.49 | 1.01 | -0.43
45 | CCCN1CCc2c(sc3nc(SCC(=O)Nc4ccc(C)cc4)n(-c4ccc(C)cc4)c(=O)c23)C1 | 6.06 | 3.25 | 3.72
46 | O=S(=O)(NCCN1CCCC1)c1cccc(-c2ccc(CNC3Cc4ccccc4C3)cc2)c1 | 30.3 | 16.9 | 8.14
47 | CCCCCCCCn1c2c(c(=N)c3c1CCC3)CCC2 | 87.3 | 91.5 | 89.9
48 | Cc1cc(N/N=C/c2ccccc2[N+](=O)[O-])c2cccc(C)c2n1 | 11.2 | 13.9 | 7.94
49 | CN(CCC(O)c1ccc(Cl)c(Cl)c1)CC1CC1C(=O)c1ccccc1 (stereo not given) | 4.57 | 4.62 | 5.49
50 | CCCc1ccc(S(=O)(=O)NC2CCN(c3ccnc(Nc4ccc(F)cc4)n3)C2)cc1 (stereo not given) | 0.73 | 0.26 | 1.48
